Measurements from PubChem BioAssay (Tox21).
Where “and” joins values, the source holds several entries; their conditions need not be identical. Equal entries are not always repeated. Inconclusive results are not listed. Where a call stands in place of a potency, no number is given. Calls of active or inactive are those of the source. Unless noted, the call rests on the fitted dose curve; in most records, active means well fitted curve in the direction sought with a large enough effect in the repeat runs; inconclusive means weak or mixed curves; inactive means no such curve, though single readings can be large; an effect the other way counts as inactive or inconclusive.

What was measured:
[1] = qHTS assay to identify aromatase inhibitors - cell viability counter screen (AID 743084);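 further: cells stimulated with testosterone during compound exposure; nearly all actives have a fitted effect of over 55% in size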
[2] = biological target: Aryl hydrocarbon receptor (Homo sapiens) (UniProt P35869); experiment: qHTS assay to identify small molecule that activate the aryl hydrocarbon receptor (AhR) signaling pathway (AID 743085); further: nearly all actives have a fitted effect of over 15% in size; further: potency means the concentration at half of the fitted maximal effect;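 on activation: HG2L7.5c1 human HepG2 liver cells with stably integrated DRE-driven firefly reporter; series mostly up to about 70 µM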
In short: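 Luminescence read-out: ONE-Glo reagent, 30 min at room temperature, in HG2L7.5c1 HepG2 reporter cells treated 24 h at 37C. Viability was measured beforehand by CellTiter-Fluor fluorescence after 30 min at 37C.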

[3] = biological target: Peroxisome proliferator-activated receptor gamma (Homo sapiens) (UniProt P37231); experiment: qHTS assay to identify small molecule agonists of the peroxisome proliferator-activated receptor gamma (PPARg) signaling pathway (AID 743094; active means well fitted activation curve with a large enough effect in the signal ratio in the repeat runs, not every such curve was filed as active; the % refers to the signal ratio)
In short: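 Fluorescence-based beta-lactamase readout in HEK293H PPARg UAS-bla cells after 17 h compound exposure (37C) and 1 h B/G FRET substrate incubation at room temperature.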

[4] = biological target: Peroxisome proliferator-activated receptor gamma (Homo sapiens) (UniProt P37231); experiment: qHTS assay to identify small molecule antagonists of the peroxisome proliferator-activated receptor gamma (PPARg) signaling pathway (AID 743191; calls by dose curve; further: series mostly up to about 63 µM; nearly all actives have a fitted effect of over 30% in size)
In short: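 GeneBLAzer PPARg UAS-bla HEK293H cells carrying a UAS-driven beta-lactamase reporter were plated at 3000 cells/well, preincubated 5 h at 37C, then given compound for 17 h at 37C; LiveBLAzer B/G FRET substrate was read after 1 h at room temperature.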

[5] = qHTS assay to identify small molecule antagonists of the peroxisome proliferator-activated receptor gamma (PPARg) signaling pathway - cell viability counter screen (AID 743194); further: nearly all actives have a fitted effect of over 55% in size
In short: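 PPARg-UAS-bla HEK293H cells were plated, rested 5 h at 37 C, then treated with compounds plus rosiglitazone (50 nM final) for 17 h at 37 C; viability was then read by CellTiter-Glo luminescence after 30 min at room temperature.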

[6] = qHTS assay for small molecule agonists of the antioxidant response element (ARE) signaling pathway (AID 743202; active means well fitted activation curve with a large enough effect in the signal ratio in the repeat runs, not every such curve was filed as active; the % refers to the signal ratio)
In short: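 Following a 16 h, 37 C exposure of reporter HepG2 cells (ARE-driven beta-lactamase, 2,000 cells/well) to compounds, FRET substrate was applied for 2 h at room temperature and fluorescence intensity recorded.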

[7] = qHTS assay for small molecule agonists of the antioxidant response element (ARE) signaling pathway - cell viability counter screen (AID 743203; calls by dose curve; further: nearly all actives have a fitted effect of over 55% in size)
In short: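 Parallel cytotoxicity read-out for the ARE-bla screen: HepG2 reporter cells, 16 hrs with compounds, then CellTiter-Glo luminescence.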

[8] = qHTS assay for small molecule activators of the heat shock response signaling pathway - cell viability counter screen (AID 743209); further: nearly all actives have a fitted effect of over 50% in size
In short: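 To flag cytotoxic compounds, HSE-bla HeLa cells plated at 1500 cells/well were dosed for 5 h at 37 C, followed by the reporter FRET read and then CellTiter-Glo, with luminescence recorded 30 min after reagent addition.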

[9] = qHTS assay for small molecule activators of the heat shock response signaling pathway (AID 743210; active means well fitted activation curve with a large enough effect in the signal ratio in the repeat runs, with a control signal flat, not every such curve was filed as active; the % refers to the signal ratio; further: series mostly up to about 63 µM)
In short: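 Heat shock element–beta-lactamase HeLa reporter cells; qHTS with compounds for 5 h at 37 C; detection by FRET substrate fluorescence after 2.5 h at RT.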

[10] = qHTS assay to identify small molecule agonists of the peroxisome proliferator-activated receptor delta (PPARd) signaling pathway - cell viability counter screen (AID 743211); further: nearly all actives have a fitted effect of over 55% in size
In short: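 Read-out: CellTiter-Glo luminescence, 30 min RT, measured in the same wells as the beta-lactamase reporter. Cells: GeneBLAzer PPAR delta UAS-bla HEK293H, 3000 cells/well, compound exposure 17 h at 37C.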

[11] = biological target: Peroxisome proliferator-activated receptor delta (Homo sapiens) (UniProt Q03181); experiment: qHTS assay to identify small molecule agonists of the peroxisome proliferator-activated receptor delta (PPARd) signaling pathway (AID 743212; calls by dose curve)
In short: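 Beta-lactamase reporter read by fluorescence (LiveBLAzer B/G FRET, 2 h, room temperature). Test agents, in DMSO, incubated at 37 C with PPARd-bla HEK293H cells.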

[12] = qHTS assay to identify small molecule antagonists of the peroxisome proliferator-activated receptor delta (PPARd) signaling pathway - cell viability counter screen (AID 743213); further: nearly all actives have a fitted effect of over 50% in size
In short: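 CellTiter-Glo was added to PPARd-bla HEK293H wells following 17 h compound treatment in the presence of 300 nM L165041. Luminescence was recorded after 30 min at room temperature.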

[13] = biological target: Peroxisome proliferator-activated receptor delta (Homo sapiens) (UniProt Q03181); experiment: qHTS assay to identify small molecule antagonists of the peroxisome proliferator-activated receptor delta (PPARd) signaling pathway (AID 743215; active means well fitted inhibition curve with a large enough effect in the signal ratio in the repeat runs, not every such curve was filed as active; the % refers to the signal ratio;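 further: cells stimulated with agonist L165041 at 300 nM final during compound exposure; series mostly up to about 62 µM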)
In short: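 Screen format: qHTS, antagonist mode. HEK293H PPARd-bla cells received compound and 300 nM L165041 (final), 17 h, 37 C. Beta-lactamase detected via FRET substrate fluorescence, 2 h, room temperature.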

[14] = biological target: Bile acid receptor (Homo sapiens) (UniProt Q96RI1); experiment: qHTS assay to identify small molecule antagonists of the farnesoid-X-receptor (FXR) signaling pathway (AID 743217; active means well fitted inhibition curve with a large enough effect in the signal ratio in the repeat runs, not every such curve was filed as active; the % refers to the signal ratio)
In short: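 Quantitative HTS, beta-lactamase reporter format: FXR-UAS-bla HEK 293T cells co-treated 16 h at 37 °C with compounds and 50 uM final chenodeoxycholic acid, then read by B/G FRET fluorescence.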

[15] = qHTS assay to identify small molecule agonists of the farnesoid-X-receptor (FXR) signaling pathway - cell viability counter screen (AID 743218); further: nearly all actives have a fitted effect of over 45% in size
In short: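 Same-well cytotoxicity check on FXR-UAS-bla HEK 293T cells: 5 h attachment, 16 h compound at 37 C, CellTiter-Glo luminescence read at room temperature after 30 min.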

[16] = biological target: Bile acid receptor (Homo sapiens) (UniProt Q96RI1); experiment: qHTS assay to identify small molecule agonists of the farnesoid-X-receptor (FXR) signaling pathway (AID 743220; active means well fitted activation curve with a large enough effect in the signal ratio in the repeat runs, not every such curve was filed as active; the % refers to the signal ratio)
In short: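 FXR-UAS-bla HEK 293T cells carrying a UAS-driven beta-lactamase reporter were plated for 5 h at 37C/5% CO2, then exposed to DMSO-dissolved Tox21 10K compounds for 16 h at 37C. A LiveBLAzer B/G FRET substrate was loaded for 2 h at room temperature before fluorescence reading.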

[17] = qHTS assay to identify small molecule antagonists of the farnesoid-X-receptor (FXR) signaling pathway - cell viability counter screen (AID 743221; active means well fitted cell-killing curve with a large enough effect in the repeat runs, not every such curve was filed as active; further: nearly all actives have a fitted effect of over 50% in size)
In short: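 HEK 293T FXR-bla cells, 5 h pre-incubation; compound + CDCA 50 uM final, 16 h, 37 C; beta-lactamase FRET read first, then CellTiter-Glo luminescence, 30 min RT.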

[18] = biological target: Vitamin D3 receptor (Homo sapiens) (UniProt P11473); experiment: qHTS assay to identify small molecule agonists of the vitamin D receptor (VDR) signaling pathway (AID 743222; calls by dose curve)
In short: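 Using LiveBLAzer B/G FRET detection, agonism was scored in VDR-bla cells exposed overnight (16 h, 37C) to DMSO-dissolved compounds; substrate incubation was 2 h at room temperature.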

[19] = biological target: Vitamin D3 receptor (Homo sapiens) (UniProt P11473); experiment: qHTS assay to identify small molecule antagonists of the vitamin D receptor (VDR) signaling pathway (AID 743223; active means well fitted inhibition curve with a large enough effect in the signal ratio in the repeat runs, not every such curve was filed as active; the % refers to the signal ratio)
In short: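 Beta-lactamase reporter read-out: FRET substrate fluorescence after 2 h at room temperature, following 16 h exposure of VDR-bla cells to test compound plus 3 nM (final) 1alpha,25-dihydroxyvitamin D3 agonist at 37C.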

[20] = qHTS assay to identify small molecule that activate the aryl hydrocarbon receptor (AhR) signaling pathway - cell viability counter screen (AID 743086);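 further: HepG2 liver cells carrying the AhR DRE luciferase reporter; series mostly up to about 70 µM; nearly all actives have a fitted effect of over 45% in size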
In short: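 HepG2-AhR-luc (HG2L7.5c1) cells, 4000/well, were preincubated 5 h at 37C, exposed to compound in qHTS format for 24 hr at 37C, then given CellTiter-Fluor for 30 min; viability was read as fluorescence in the reporter wells.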

Chain of Peroxisome proliferator-activated receptor delta (Homo sapiens) (Q03181 whole entry, looked up): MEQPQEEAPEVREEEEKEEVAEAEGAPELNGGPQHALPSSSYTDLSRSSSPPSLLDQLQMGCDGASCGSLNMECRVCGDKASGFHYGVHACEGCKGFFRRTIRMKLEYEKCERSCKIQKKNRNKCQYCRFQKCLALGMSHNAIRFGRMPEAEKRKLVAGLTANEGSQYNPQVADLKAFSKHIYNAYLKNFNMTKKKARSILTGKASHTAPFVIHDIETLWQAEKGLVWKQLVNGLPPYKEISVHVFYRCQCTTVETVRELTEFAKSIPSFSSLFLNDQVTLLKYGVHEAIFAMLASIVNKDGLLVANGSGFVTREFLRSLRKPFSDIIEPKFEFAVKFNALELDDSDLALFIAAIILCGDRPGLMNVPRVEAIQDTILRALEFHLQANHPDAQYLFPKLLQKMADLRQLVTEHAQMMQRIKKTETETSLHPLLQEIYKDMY
Chain of Aryl hydrocarbon receptor (Homo sapiens) (P35869 whole entry, looked up): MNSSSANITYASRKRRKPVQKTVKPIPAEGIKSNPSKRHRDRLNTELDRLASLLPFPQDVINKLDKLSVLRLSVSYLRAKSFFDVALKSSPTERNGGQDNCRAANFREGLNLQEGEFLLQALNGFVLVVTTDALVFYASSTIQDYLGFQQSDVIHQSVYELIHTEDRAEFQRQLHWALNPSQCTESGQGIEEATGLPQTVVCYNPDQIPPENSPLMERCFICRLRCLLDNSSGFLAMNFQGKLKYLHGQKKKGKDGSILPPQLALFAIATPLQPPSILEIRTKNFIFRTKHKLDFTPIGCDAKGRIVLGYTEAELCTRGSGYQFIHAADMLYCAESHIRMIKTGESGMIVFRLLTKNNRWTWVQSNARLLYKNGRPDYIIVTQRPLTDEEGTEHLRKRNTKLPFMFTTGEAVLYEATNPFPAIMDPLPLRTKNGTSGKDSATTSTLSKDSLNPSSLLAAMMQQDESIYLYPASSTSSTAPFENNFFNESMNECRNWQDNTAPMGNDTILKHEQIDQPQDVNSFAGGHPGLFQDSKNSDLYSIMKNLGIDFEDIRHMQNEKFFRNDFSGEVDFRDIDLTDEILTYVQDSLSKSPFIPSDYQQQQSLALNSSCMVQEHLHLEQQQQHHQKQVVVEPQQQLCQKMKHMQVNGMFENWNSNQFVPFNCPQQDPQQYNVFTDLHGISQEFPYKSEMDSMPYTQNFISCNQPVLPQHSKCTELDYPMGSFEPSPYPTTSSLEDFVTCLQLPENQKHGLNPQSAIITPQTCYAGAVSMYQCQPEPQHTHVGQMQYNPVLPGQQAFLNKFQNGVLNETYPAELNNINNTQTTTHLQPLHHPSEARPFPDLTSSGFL
Chain of Bile acid receptor (Homo sapiens) (Q96RI1 whole entry, looked up): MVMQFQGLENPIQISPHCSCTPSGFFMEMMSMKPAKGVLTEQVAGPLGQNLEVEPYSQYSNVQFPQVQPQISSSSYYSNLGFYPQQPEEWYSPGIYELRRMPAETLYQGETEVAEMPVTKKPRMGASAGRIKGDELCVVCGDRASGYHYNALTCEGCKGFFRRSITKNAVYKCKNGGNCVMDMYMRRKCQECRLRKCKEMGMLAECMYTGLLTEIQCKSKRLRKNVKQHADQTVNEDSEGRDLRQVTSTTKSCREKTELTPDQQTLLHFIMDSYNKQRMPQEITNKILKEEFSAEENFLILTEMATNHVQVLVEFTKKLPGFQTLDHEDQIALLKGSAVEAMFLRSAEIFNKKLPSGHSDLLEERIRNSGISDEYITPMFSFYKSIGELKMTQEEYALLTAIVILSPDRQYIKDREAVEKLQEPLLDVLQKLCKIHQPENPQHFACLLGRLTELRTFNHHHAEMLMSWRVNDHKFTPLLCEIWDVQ
Chain of Vitamin D3 receptor (Homo sapiens) (P11473 whole entry, looked up): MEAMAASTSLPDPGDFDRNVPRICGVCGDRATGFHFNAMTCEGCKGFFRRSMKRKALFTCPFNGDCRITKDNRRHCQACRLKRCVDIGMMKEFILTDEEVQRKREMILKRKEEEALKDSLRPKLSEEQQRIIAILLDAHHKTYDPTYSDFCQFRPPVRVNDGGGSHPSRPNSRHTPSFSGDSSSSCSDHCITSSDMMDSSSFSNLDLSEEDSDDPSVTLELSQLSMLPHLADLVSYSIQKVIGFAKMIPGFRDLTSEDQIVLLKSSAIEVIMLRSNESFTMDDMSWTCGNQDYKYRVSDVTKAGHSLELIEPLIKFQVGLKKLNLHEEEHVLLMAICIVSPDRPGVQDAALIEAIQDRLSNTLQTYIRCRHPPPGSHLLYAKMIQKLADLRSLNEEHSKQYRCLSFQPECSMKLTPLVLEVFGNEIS
Chain of Peroxisome proliferator-activated receptor gamma (Homo sapiens) (P37231 whole entry, looked up): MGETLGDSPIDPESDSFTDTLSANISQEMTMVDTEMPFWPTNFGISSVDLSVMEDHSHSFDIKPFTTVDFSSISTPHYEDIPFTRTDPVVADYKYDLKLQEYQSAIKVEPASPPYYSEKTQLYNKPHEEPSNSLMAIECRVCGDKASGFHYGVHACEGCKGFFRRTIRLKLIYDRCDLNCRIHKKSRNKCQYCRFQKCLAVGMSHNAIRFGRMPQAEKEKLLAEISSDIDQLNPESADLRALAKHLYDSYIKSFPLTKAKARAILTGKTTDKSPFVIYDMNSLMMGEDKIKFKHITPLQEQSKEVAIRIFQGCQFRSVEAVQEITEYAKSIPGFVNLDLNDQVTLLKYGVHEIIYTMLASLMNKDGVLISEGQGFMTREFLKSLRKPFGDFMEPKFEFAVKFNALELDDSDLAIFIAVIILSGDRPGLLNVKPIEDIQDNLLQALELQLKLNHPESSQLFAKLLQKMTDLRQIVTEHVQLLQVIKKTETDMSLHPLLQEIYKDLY

SMILES	Potency [1]	Potency [2]	outcome [3]	Potency [4]	outcome [5]	Potency [6]	Potency [7]	Potency [8]	Potency [9]	Potency [10]	outcome [11]	outcome [12]	outcome [13]	outcome [14]	Potency [15]	outcome [16]	Potency [17]	outcome [18]	outcome [19]	outcome [20]
COc1nc(NC(C)C)nc(NC(C)C)n1	inactive	inactive	inactive	inactive	inactive	inactive	inactive	inactive	inactive	inactive	inactive	inactive	inactive	inactive	inactive	inactive	inactive	inactive	inactive	
CN(C)NC(=O)CCC(=O)O	inactive	inactive	inactive	inactive	inactive	inactive	inactive	inactive	inactive	inactive	inactive	inactive	inactive		inactive		inactive	inactive	inactive	
CC(C)CCCCCCOC(=O)c1ccccc1C(=O)OCCCCCCC(C)C	inactive	inactive			inactive	inactive	inactive	inactive	inactive	inactive	inactive	inactive	inactive	inactive	inactive	inactive	inactive	inactive	inactive	inactive
Oc1ccc(Cl)cc1	inactive	inactive			inactive	inactive	inactive	inactive	inactive	inactive		inactive			inactive		inactive	inactive	inactive	inactive
O=C(O)C1C(C(=O)O)C2(Cl)C(Cl)=C(Cl)C1(Cl)C2(Cl)Cl (stereo not drawn)	inactive	inactive			inactive	inactive	inactive	inactive	inactive	inactive	inactive	inactive	inactive	inactive	inactive	inactive	inactive			inactive
Cl[C@H]1OCCO[C@@H]1Cl	inactive	inactive	inactive	inactive	inactive	inactive	inactive	inactive	inactive	inactive	inactive	inactive	inactive	inactive	inactive	inactive	inactive			
CCOC(=O)CC(SP(=O)(OC)OC)C(=O)OCC (stereo not drawn)	inactive	inactive	inactive	inactive	inactive		inactive	inactive	inactive	inactive	inactive	inactive	inactive	inactive	inactive	inactive	inactive			inactive
OCC(O)CCl (stereo not drawn)	inactive	inactive	inactive	inactive	inactive	inactive	inactive	inactive	inactive	inactive	inactive	inactive	inactive		inactive		inactive	inactive	inactive	
FC(F)(F)c1ccc(Cl)cc1	inactive	inactive	inactive	inactive	inactive	inactive	inactive	inactive	inactive	inactive	inactive	inactive	inactive	inactive	inactive	inactive	inactive	inactive	inactive	
CCNc1nc(Cl)nc(NC(C)C)n1	inactive	inactive	inactive	inactive	inactive	inactive	inactive	inactive	inactive	inactive	inactive	inactive	inactive		inactive		inactive	inactive	inactive	
CCCOC(=O)c1ccccc1C(=O)OCCC	inactive	inactive	inactive	inactive	inactive	inactive	inactive	inactive	inactive	inactive	inactive	inactive	inactive	inactive	inactive	inactive	inactive			
O=S(=O)(O)OOS(=O)(=O)O	inactive	inactive	inactive	inactive	inactive	inactive	inactive	inactive	inactive	inactive	inactive	inactive	inactive		inactive		inactive	inactive	inactive	
Cc1ccc(N=C=O)cc1N=C=O	inactive	25 µM (active) and 1.08 µM (active)	inactive	inactive	inactive	inactive	inactive	inactive		inactive		inactive			inactive		inactive	inactive	inactive	inactive
O=C(O)c1cc(Oc2ccc(C(F)(F)F)cc2Cl)ccc1[N+](=O)[O-]	inactive	inactive	inactive	inactive	inactive	inactive	inactive	inactive	inactive	inactive		inactive			inactive		inactive			
Cc1cc(Cl)ccc1OC(C)C(=O)O (stereo not drawn)	inactive	inactive		inactive	inactive	inactive	inactive	inactive	inactive	inactive	inactive	inactive	inactive		inactive		inactive			inactive
